Several values for one entry are separate records, joined by “and”; a condition that tells them apart may be missing. Identical values can stand only once. Results filed as inconclusive are left out. Where a call stands in place of a potency, no number is given. The source holds several records for some structures; these can differ, active in one and inactive in another. Activity calls are given as the source filed them. Calls come from the whole dose curve; as a rule, active = well fitted cell-killing curve with a large enough effect in the repeat runs; inconclusive = weak or mixed curves, or effect the other way; inactive = no such curve, though single readings can be large or run the other way.
Potency is the fitted concentration of half-maximal effect.

A short description of this assay: qHTS assay for identifying genotoxic compounds that show differential cytotoxicity against isogenic chicken DT40 cell lines with known DNA damage response pathways - Rev3 mutant cell line (AID 743014). Note: nearly all actives have a fitted effect of over 55% in size. Particulars: chicken DT40 Rev3-/- viability, CellTiter-Glo, 40 h; series mostly up to 68.4 µM. The text has this:
National Center for Advancing Translational Sciences [NCATS]
NIH Chemical Genomics Center [NCGC]
U.S. Environmental Protection Agency [EPA]
National Institutes of Environmental Health Sciences [NIEHS]
National Toxicology Program [NTP]
U.S. Food and Drug Administration [FDA]
DNA repair pathways play a critical role in cellular homeostasis by repairing DNA damage induced by endogenous processes and xenobiotics. Isogenic chicken DT40 cell lines deficient in different DNA repair pathways can be used to identify genotoxic compounds and aid in characterizing the nature of the DNA damage induced. Two DNA repair-deficient cell lines with disrupted genes, Rad54/Ku70 or Rev3, were used to screen the Tox21 10K compound library. Possible genotoxicity was based on the presence of a significant increase in cytotoxicity in one or more of the DNA repair-deficient cell lines compared to that observed in the parental DNA repair-proficient cell line. CellTiter Glo viability assay (Promega, Madison, WI) was used to measure cell viability in these cells after compound treatment. This assay includes the data from the Rev3 mutant cell line.
Tox21 Assay Protocol Summary:
300 DT40 mutant cells in 5 uL/well were dispensed into white, solid-bottom 1536-well plates using a Multidrop Combi (ThermoFisher Scientific, Waltham, MA) dispenser. After the assay plates were incubated at 37 C/5% CO2 for approximately 0.5 hour, 23 nL of compounds dissolved in DMSO, positive controls or DMSO only was transferred into the assay plate by a pintool work station (Kalypsys, San Diego, CA). The assay plates were incubated at 37 C/5% CO2 for 40 hours. After 5 uL per well of CellTiter-Glo reagent was added into each well of the assay plates, the plates were incubated for 30 min at room temperature and the luminescence intensity of the plates was measured using a ViewLux (PerkinElmer, Shelton, CT) plate reader.
(Quantitative high-throughput screening tests each substance at several concentrations.)
For `CCCCCCCCCCCCCCCC[N+](C)(C)CC`, the Potency was 422 nM (active) and 866 nM (active).

In the case of `Nc1ccc(C(=O)O)c(O)c1`, the Potency entry was “inactive”.

For `Cc1cccc(C(=O)O)c1O`, the Potency result was “inactive”.

Consider `S=C([S-])NCCNC(=S)[S-].S=C([S-])NCCNC(=S)[S-].[Mn+2].[Zn+2]`, for which the Potency was 33.5 µM (active).

For `C[C@H]1NCc2cc(-c3ccc4c(=O)c(C(=O)O)cn(C5CC5)c4c3OC(F)F)ccc21`, the Potency entry is “inactive”.

For the molecule `CC/C=C\CCCCCO`, the Potency entry is “inactive”.

Consider `CNc1ccc([N+](=O)[O-])cc1`, for which the Potency was 68.7 µM (active).

`Cc1ccc(N/N=c2\c(=O)cc/c(=N\Nc3ccc(S(=O)(=O)O)cc3)c2=O)c(C)c1`: the Potency result is “inactive”.

With `CCC(C)[O-].CCC(C)[O-].CCOC(=O)/C=C(/C)[O-].[Al+3]`, the Potency entry is “inactive”.

Turning to `CCCCOC(=O)CC`, the Potency result was “inactive”.

As to `CC(C(=O)O)c1ccc2c(c1)[nH]c1ccc(Cl)cc12` (stereo not given), the Potency result was “inactive”.

For the molecule `CCCCCCCCCCCCCC[N+](C)(C)Cc1ccccc1`, the Potency was 750 nM (active) and 493 nM (active).

`CCCC1CCC(=O)CC1`: the Potency result is “inactive”.

In the case of `O=S(=O)(O)c1ccccc1/C=C/c1ccc(-c2ccc(/C=C/c3ccccc3S(=O)(=O)O)cc2)cc1`, the Potency entry is “inactive”.

For `[Cu+]`, the Potency was 54.5 µM (active).

Regarding `CCCC(=O)OCCc1ccccc1`, the Potency entry is “inactive”.

Regarding `CC(C)CCOC(=O)/C=C/c1ccccc1`, the Potency result was “inactive”.

Take `Cc1cc(-n2nc3ccc(Cl)cc3n2)c(O)c(C(C)(C)C)c1`: the Potency entry is “inactive”.

For `Cc1ccc(C(=O)O)cc1`, the Potency entry is “inactive”.

Consider `CC1(C)[C@@H](O)CC[C@]2(C)[C@H]3C(=O)C=C4[C@@H]5C[C@@](C)(C(=O)O)CC[C@]5(C)CC[C@@]4(C)[C@]3(C)CC[C@@H]12`, for which the Potency was 5.96 µM (active) and inactive.

Turning to `CCC(C)n1ncn(-c2ccc(N3CCN(c4ccc(OC[C@H]5CO[C@](Cn6cncn6)(c6ccc(Cl)cc6Cl)O5)cc4)CC3)cc2)c1=O` (stereo not given in full), the Potency is 0.422 µM (active).

For `OCCN1CCN(CCCN2c3ccccc3Sc3ccc(C(F)(F)F)cc32)CC1`, the Potency was 1.68 µM (active).

In the case of `Cc1cc(=O)oc2cc(O)cc(O)c12`, the Potency result is “inactive”.

For `CC(=O)[C@H]1CC[C@H]2[C@@H]3CCC4=CC(=O)CC[C@]4(C)[C@H]3CC[C@]12C`, the Potency is 9.44 µM (active) and 6.82 µM (active) and 6.86 µM (active).

For `Cc1c(C)c2c(c(C)c1OC(=O)c1cccnc1)CC[C@@](C)(CCC[C@H](C)CCC[C@H](C)CCCC(C)C)O2`, the Potency entry is “inactive”.

Turning to `CCCCCC/C=C\CCCCCCCC(=O)O`, the Potency result is “inactive”.

`C[C@@H](O)[C@H](N)C(=O)O`: the Potency entry is “inactive”.

For `CCO[Si](OCC)(OCC)OCC`, the Potency entry was “inactive”.

Take `CCCCCCOC(=O)C(C)CC` (stereo not given): the Potency result was “inactive”.

With `C#CC1(O)CC[C@H]2[C@@H]3CCC4=CCCC[C@@H]4[C@H]3CC[C@@]21C` (stereo not given in full), the Potency is 11.4 µM (active) and 7.7 µM (active).

For `OC[C@H]1O[C@H](O[C@H]2O[C@H](CO)[C@@H](O)[C@H](O)[C@H]2O)[C@H](O)[C@@H](O)[C@@H]1O`, the Potency result is “inactive”.

`C=C(C)c1cccc(C(=C)C)c1`: the Potency result is “inactive”.

On to `O=C(O)O`, for which the activity, negative = cytotoxicity is -2.82% [at 8.53 µM] (inactive).

`CCc1ccc(Br)cc1`: the Potency result is “inactive”.

For `CCOC(=O)Cn1cccc1-c1nc(-c2ccc(OC)cc2)c(-c2ccc(OC)cc2)s1`, the Potency result was “inactive”.

`Oc1c(I)cc(Cl)c2cccnc12`: the Potency is 11.9 µM (active) and 15.3 µM (active).

`Cc1ccc(C)cc1`: the Potency entry is “inactive”.

Turning to `CC(C)NC[C@@H](O)COc1ccc(CC(N)=O)cc1`, the Potency entry was “inactive”.

As for `CC(C)(C)CC(C)(C)c1ccc(Nc2ccc(C(C)(C)CC(C)(C)C)cc2)cc1`, the activity, negative = cytotoxicity was 3.12% [at 8.53 µM] (inactive).

Consider `c1ccc(C(O[C@@H]2CCCN(CCc3ccc4c(c3)OCO4)C2)c2ccccc2)cc1`, for which the Potency is 30.6 µM (active).

The values above are taken from PubChem BioAssay (Tox21).
